# Data as given in ChEMBL document CHEMBL4513216, “Probing the Open Global Health Chemical Diversity Library for Multistage-Active Starting Points for Next-Generation Antimalarials” (ACS Infect Dis, 2020).
# The campaign covered roughly 69,000 compounds. About 8,600 (12%) showed an effect of 50% or more. Many of the other results were omitted from the sample, so strong results are more common in it than they were.
# System: Plasmodium berghei
# Test: Screen against P. berghei liver stage (PbLuc), transformed with Luciferase, at 10uM
# Format: functional, HepG2
# Conditions: tested at 10 uM
row,SMILES,INHIBITION
1,CN(Cc1cnn(C)c1)CC1CCCN1c1cccnn1 (stereo not drawn),5.7%
2,O=C1CCC2(CCCN(c3ncc(F)cn3)CC2)N1Cc1ccccc1 (stereo not drawn),-2.17%
3,CC(NCCCN1CCCC1=O)c1cc(Br)ccc1O (stereo not drawn),-1.3%
4,CCOc1ccc(CCCC(=O)N2CC[C@H](NC(C)=O)C2)cc1C,16%
5,CC(=O)N1CCC2(CC1)COCCN2Cc1ccc(F)cc1,34.7%
6,Cc1nn(CCCNC(=O)C2CCN(S(C)(=O)=O)CC2)c(Cl)c1Cl,14.8%
7,Cc1ccccc1SC1CCN(C(=O)C2CNC(=O)N2)CC1 (stereo not drawn),12.8%
8,COc1ccc([C@@H]2CN(Cc3cccnc3N)C[C@H]2N(C)C)cc1,30.3%
9,Cc1nnnn1-c1cc(NCc2cccc(C#N)c2)ccc1F,31%
10,COCC1CCCCN1C(=O)c1cc(Cn2ccc3ccccc32)[nH]n1 (stereo not drawn),-14.9%
11,COc1c(C)cnc(CN(C)C2CCCCC2)c1C,72%
12,Cc1noc(C[C@@H]2COC[C@H]3CN(C(=O)C4=CCCC4)C[C@@H]23)n1,34.9%
13,CN1C(=O)CO[C@H]2CN(C(=O)c3ccc4c(c3)CCCC4)C[C@@H]21,-3%
14,CCN1CCCC(C)(C(=O)NCc2nnnn2-c2ccccc2)C1 (stereo not drawn),-1.7%
15,CN1CCC(C)(CNC(=O)c2ccc(SCc3cccnc3)cc2)CC1,34%
16,O=S(=O)(CC1CCOCC1)NCc1ccnc(O)c1,2.82%
17,Cn1nccc1CN1CCCC(COc2ccccc2F)C1 (stereo not drawn),17.4%
18,Cc1nn(C)c(N(C)C)c1CNCc1ccc2c(c1)OCO2,11.4%
19,Cc1cc(C)n(CC2CN(c3nnc(C)c(C)c3C#N)CCO2)n1 (stereo not drawn),53.1%
20,N#Cc1cccc(OCCN2CCCC2C(=O)NC2CC2)c1 (stereo not drawn),-3.21%
21,Cc1ccc(CCCC(=O)N2CCN(C3CCCN(C)C3)CC2)s1 (stereo not drawn),15.7%
22,Cc1cccn2c(NC(C)(C)C)c(C3CCN(C(=O)C4CC4)CC3)nc12,-4.49%

row,SMILES,INHIBITION
1,Cc1nc(CN2CCC(NS(C)(=O)=O)CC2)co1,34%
2,CCc1cc2c(N3CCCC(c4ccn[nH]4)C3)ncnc2s1 (stereo not drawn),-1.76%
3,Cc1cc(C(=O)NCCCn2nccc2C2CC2)c(=O)[nH]c1C,53.3%
4,Cc1ccc(C(=O)NC2CCN(Cc3nc(C(C)C)no3)CC2)s1,13.8%
5,CCn1cc(CNCC(c2ccc(Cl)cc2)n2cccn2)cn1 (stereo not drawn),3.58%
6,CCCC(=O)N1CCCCC1c1nc(N(C)C)ncc1-c1cc(C)no1 (stereo not drawn),23.1%
7,CCN(CC)c1ccc2ccc(C(=O)N(C)C)cn12,57.1%
8,COCCN1CCC(CNC(=O)c2cc(C)cc(C)c2)C1 (stereo not drawn),58.3%
9,CN1CCOC(CNC(=O)C2(c3cccc(Cl)c3)CC2)C1 (stereo not drawn),0.348%
10,CN(CCCOc1ccc(F)cc1)Cc1nc2c(cnn2C)c(=O)[nH]1,39.2%
11,c1cc(CN2CCCC(c3noc(C4CC4)n3)C2)no1 (stereo not drawn),51.6%
12,Cc1ccsc1C(=O)N1CC[C@@H](N(C)C)[C@@H]1Cc1cnn(C)c1,36.9%
13,COc1cc(CN2CCC(NC(=O)c3cccn3C)C2)cc(OC)c1 (stereo not drawn),44.9%
14,CCOCC(O)CN1CCN(C(=O)c2ccccc2F)CC1 (stereo not drawn),-35.7%
15,Cn1ncc(NC(=O)c2noc3c2CCCC3)c1C(N)=O,2.6%
16,CCCc1noc(C(C)N2CCN(c3ccc(C#N)cn3)CC2)n1 (stereo not drawn),5.23%
17,CCN(CC)S(=O)(=O)N1CCCC(c2nccn2Cc2cccnc2)C1 (stereo not drawn),15.2%
18,Cn1c(-c2cc3n(n2)CCCN(CC(=O)O)C3)nc2ccccc21,57.1%
19,CS(=O)(=O)NC1CCN(Cc2coc(-c3ccccc3)n2)CC1,30.4%
20,CCc1csc(C2CCCN(C(=O)c3cc(Cl)c[nH]3)C2)n1 (stereo not drawn),11.9%
21,CCCc1nnsc1C(=O)N1CCN(CC(O)C2CC2)CC1 (stereo not drawn),37.4%
22,Cc1ccccc1-n1cc(C2=CCN(CCn3cc[nH]c3=O)CC2)cn1,69.4%

row,SMILES,INHIBITION
1,CC(O)c1cccc(Nc2nc(NCCO)c3ccccc3n2)c1 (stereo not drawn),44.9%
2,COCc1nc(C2CCN(Cc3nccn3C)CC2)no1,-11.7%
3,O=C(NCCc1ccn(-c2ccccc2)n1)N1CCSCC1,62.9%
4,O=C([C@H]1CCCO1)N1CCC2(CC1)C(=O)N(CC1CC1)c1ccccc12,17.4%
5,CC(NC(=O)CCCOc1ccc(F)cc1)c1nnc2n1CCC2 (stereo not drawn),-12.2%
6,CCn1nc(C)c(C(C)NC(=O)c2cnc(N(C)C)nc2C)c1C (stereo not drawn),10.3%
7,Cc1nc(CN(C)c2cc(N3CCCC3CO)ncn2)cs1 (stereo not drawn),22.1%
8,CCOC1COC2(CCN(Cc3cccc(C#N)c3)CC2)C1 (stereo not drawn),29.7%
9,Cc1cccc(CNC(=O)c2cccnc2N)c1,44.1%
10,CCc1cc2c(N3CCCC(c4cc(C(N)=O)[nH]n4)C3)ncnc2s1 (stereo not drawn),55%
11,NC(=O)c1cc2c(nc1Oc1ccc(CN3CCCC3)cc1F)CCC2,67%
12,Cc1cc(-c2nn(C)c(Cl)c2CN2CCN(C)C(C(=O)O)C2)no1 (stereo not drawn),59.4%
13,COc1cccc(C(=O)NCc2ccccc2S(=O)(=O)N(C)CCO)c1,78.1%
14,CC(=O)N1CCCN(C(=O)CCc2c(C)nc3ccnn3c2C)CC1,10%
15,CCn1cc(Cl)c(C(=O)NCc2cnn(C)c2)n1,3.46%
16,Cc1cccc(-n2ncc3c2CCCC3NCc2cnn(C)c2C)c1C (stereo not drawn),33.4%
17,CCCS(=O)(=O)N1CCC2(CC1)CN(c1ccccn1)CCO2,0%
18,CC1(C)CN(CC(=O)NCc2ccccc2F)C[C@]1(C)O,-2.97%
19,CC(C)CN(C)Cc1c[nH]nc1-c1ccc(F)cc1F,11.9%
20,c1ccc(Cc2nc(CN3CCCC3Cn3cncn3)cs2)cc1 (stereo not drawn),23.5%
21,Cc1ccc(OCCCC(=O)Nc2nonc2C)cc1C,86.1%
22,Cn1ccc2c(C(=O)NCCCS(C)(=O)=O)cccc21,9.16%

row,SMILES,INHIBITION
1,Cc1cncc(C2CCN(C(=O)CCc3ccnn3C)CC2)n1,6.32%
2,O=C(CCc1ccccc1)NCC1CCN(Cc2ccsc2)CC1,-11.8%
3,CCN(CC(=O)N(C)C)S(=O)(=O)c1cnc2c(c1)c(C)nn2C,51.1%
4,COc1ncccc1NC(=O)NC1CCCN(c2ncccn2)C1 (stereo not drawn),-19.9%
5,CN(C)CCN1CC[C@@H]2O[C@@H](COCC(=O)N3CCCC3)CC[C@@H]21,29%
6,CCOc1cccc(CNC(C)c2ccc(-n3ccnc3)cc2)c1O (stereo not drawn),47.1%
7,CCCNCc1ccc(-c2ccnc3[nH]ccc23)cc1,78.8%
8,CCOc1ccc(C2CCCN2C(=O)NCCn2ccnc2)cc1 (stereo not drawn),8.85%
9,CC(=O)c1c(C)nn(S(=O)(=O)c2ccc(C)cc2)c1C,-15.5%
10,Cc1nc(NC(=O)CN2C(=O)c3ccccc3NC2C(C)C)sc1C (stereo not drawn),32.2%
11,Cc1ccoc1C(=O)N1CC[C@H]2[C@@H]1CCC(=O)N2c1cccnc1,-7.38%
12,CC1(C(N)=O)CN(CC2CCC2)CCO1 (stereo not drawn),-1.75%
13,CC(C)CN(Cc1ccc(O)c(C(=O)O)c1)Cc1ccccn1,43.9%
14,Cc1cccc(C(=O)N2CCN(S(C)(=O)=O)[C@@H](C)C2)c1C,40.3%
15,CCOc1cc(CN(C)CC(=O)O)ccc1OC(F)F,21%
16,COc1ccc(CN2C[C@@H]3CCCO[C@@H]3[C@H](NS(C)(=O)=O)C2)cc1,2.01%
17,CNc1ccnc(N2C[C@@H](C)[C@](O)(C3CCC3)C2)n1,30.1%
18,CC(=O)N1CCC(c2nccnc2C)CC1,-16.1%
19,NS(=O)(=O)c1cnn(CC(=O)Nc2c(Cl)cccc2Cl)c1,42.3%
20,COc1cccc(-c2noc3c2CN(c2ncnc4c2CCC4)CC3)c1,89.6%
21,Cc1n[nH]c(C)c1CN(C)C(C(=O)O)c1c(F)cccc1OC(C)C (stereo not drawn),40.6%
22,CCNC(=O)CN(CC)C(=O)c1cc(-c2cccc(Cl)c2)no1,21.5%

row,SMILES,INHIBITION
1,Cc1nc(N2CCCC2)nc2c1CN(C(=O)NC(C)C)CC2,-9.74%
2,c1ccc(CCN2C[C@@H]3OCCN(c4ncccn4)[C@@H]3C2)cc1,76.5%
3,Cc1cc(N2CCC(O)CC2)nc(C2CCCN2C)n1 (stereo not drawn),9.6%
4,O=S(=O)(CCN1CCCCC1Cn1cncn1)c1ccccc1 (stereo not drawn),-8.11%
5,CNc1nc(CNC(=O)Nc2ccc(OC(C)C)cc2C)cs1,57.2%
6,Cc1nc2c(c(N(C)C)n1)CCN(C(=O)CN1CCC(O)CC1)C2,45.3%
7,CCc1c(C(=O)O)nnn1-c1cc(C)ccc1C,-7.83%
8,COc1c(CNCCNC(=O)c2ccc(C)cc2)c(C)nn1C,52.7%
9,Cc1ccc(N2CCO[C@H]3CN(Cc4ccoc4)C[C@H]32)nn1,41.6%
10,Cc1cc(N2CCCC(c3nccnc3N(C)C)C2)ncn1 (stereo not drawn),5.25%
11,O=C(c1ccccn1)N1CCC2(CNS(=O)(=O)c3cnccc3O2)C1 (stereo not drawn),17.6%
12,CN(Cc1ccco1)[C@@H]1CN(Cc2cccnc2)[C@@H]2CCCO[C@H]12,55.5%
13,C[C@@H]1C(=O)NC[C@H]2CN(Cc3ccc4c(c3)OCO4)C[C@H]21,30.9%
14,Cc1occc1C(=O)N1C[C@@H]2[C@@H](C1)OCC(=O)N2Cc1cccnc1,-6.23%
15,O=c1cc2c(nn1CN1CCSCC1)CCC2,51%
16,Cc1ccc(CN2C[C@@H]3C[C@H](C(=O)NCc4cccnc4)[C@H](C2)O3)o1,39.3%
17,O=C(NCCNc1ncccn1)C1CC(=O)N(CC(F)(F)F)C1 (stereo not drawn),19.5%
18,CCc1nnc2n1CCN(C(=O)c1cc(Cl)c[nH]1)C2,24.39%
19,Cc1cc(C2CCCN(CCNS(=O)(=O)c3ccccc3)C2)n[nH]1 (stereo not drawn),11.9%
20,Cn1c(CNCC2CCCN2c2cccnn2)nc2ccccc21 (stereo not drawn),-0.113%
